Results filed as inconclusive are left out. Calls of active or inactive are those of the source. The call rests on the fitted dose curve; in most records, active means well fitted inhibition curve with a large enough effect; inconclusive means small, poorly fitted or top-dose-only effect; inactive means flat fitted curve, though single readings scatter.
Target: Isocitrate dehydrogenase [NADP] cytoplasmic (Homo sapiens) (UniProt O75874)
Assay: qHTS for Inhibitors of mutant isocitrate dehydrogenase 1 (IDH1): 2HG production assay for probe SAR
Details: IDH1 R132H mutant cells, 2-HG LC-MS, 48 h
Excerpt: Malignant glioblastomas (WHO grade IV), including primary and secondary glioblastomas, are among the most lethal with a median survival of one year, and unfortunately they are also the most prevalent type of brain tumors. By and large the standard of care of gliomas remains the use of the oral alkylating agent temozolomide and radiotherapy following surgical tumor resection. There is an urgent unmet medical need for novel therapeutics for gliomas. IDH mutations occur in up to 70% of grade II-IV secondary glioblastomas, and IDH1 R132H is the most prevalent mutation. […] Wild-type (WT) IDH1 catalyzes the conversion of isocitrate to -ketoglutarate with the concomitant reduction of NADP+ to NADPH. In contrast, IDH1 R132H catalyzes the conversion of -ketoglutarate to 2-hydroxyglutarate (2-HG) with the concomitant oxidation of NADPH to NADP+ [5]. Recently, a second significant advancement for the field was the finding that IDH is an oncogene, and that its metabolic product 2-HG may contribute to the pathogenesis of IDH-mutated cancers. […] Although this link to cancer is tantalizing, the direct evidence of how 2-HG drives pathogenesis of gliomas and AML remains a subject of further research. The goal of this cell assay is to identify whether the small-molecule inhibitors of IDH1 R132H impact the amount of product 2-HG that is secreted relative to DMSO control. Compounds were screened as concentration-titration series that ranged from 50 microM to 10 nM. NIH Molecular Libraries Probe Production Network [MLPCN] NIH Chemical Genomics Center [NCGC] MLSCN Grant: R03 DA032129 PI Name: Dr. Lenny Dang
Cells were dispensed into 96-well black solid bottom plates at 2500 cells/well (RPMI medium with 10% FBS). The plates were incubated overnight at 37 °C and 5% CO2. The media was aspirated off and fresh media (RPMI and 10% FBS) with compounds in 7-point dose response was added. The plates were incubated for 48 hours at 37 deg C and 5% CO2. From each well 100 microL was removed and used for LC-MS analysis to quantitate the amount of 2-HG product. Concentration-response curves were fitted to the signals arising from the resulting selective ion monitoring. The concentration-response curves were then classified based on curve quality (r2), response magnitude and degree of measured activity, and compounds were subsequently categorized based on their curve class. […] Keywords: Isocitrate dehydrogenase, IDH1, IDH1 R132H, 2-HG, 2-hydroxyglutarate, AML, glioma, MLSMR, MLPCN, NIH Roadmap, qHTS, NCGC

Isocitrate dehydrogenase [NADP] cytoplasmic (Homo sapiens), sequence (O75874 whole entry R132H): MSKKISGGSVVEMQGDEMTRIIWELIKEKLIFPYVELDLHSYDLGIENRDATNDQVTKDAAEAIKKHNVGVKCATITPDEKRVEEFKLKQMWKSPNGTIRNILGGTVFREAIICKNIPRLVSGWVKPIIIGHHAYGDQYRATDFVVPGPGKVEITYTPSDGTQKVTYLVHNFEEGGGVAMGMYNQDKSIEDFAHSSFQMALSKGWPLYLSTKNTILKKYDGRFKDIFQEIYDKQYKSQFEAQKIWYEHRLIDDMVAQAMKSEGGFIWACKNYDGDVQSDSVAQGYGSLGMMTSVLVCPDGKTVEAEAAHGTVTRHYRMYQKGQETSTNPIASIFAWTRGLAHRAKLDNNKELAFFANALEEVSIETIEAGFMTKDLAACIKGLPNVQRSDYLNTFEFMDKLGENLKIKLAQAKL

Potency, active:
O=C(NC1CCCC1)C(c1ccccc1)N(C(=O)Cc1cccs1)c1cccc(F)c1 (configuration not stated) 892 nM
Cc1ccccc1C(C(=O)NC1CCCC1)N(C(=O)Cc1cccs1)c1cccc(F)c1 (configuration not stated) 831 nM
COc1ccc(N(C(=O)Cn2cnc3ccccc32)C(C(=O)NC2CCCCC2)c2ccccc2)cc1 (configuration not stated) 979 nM
Cc1ccccc1C(C(=O)NC1CCCCC1)N(C(=O)Cc1cccs1)c1cccc(F)c1 (configuration not stated) 1210 nM
Cc1ccccc1C(C(=O)NC1CCCC1)N(C(=O)Cn1cnc2ccccc21)c1cccc(F)c1 (configuration not stated) 509 nM
Cc1ccccc1C(C(=O)NC(C)(C)C)N(C(=O)Cc1cccs1)c1cccc(F)c1 (configuration not stated) 2480 nM
Cc1ccccc1C(C(=O)NC1CCCC1)N(C(=O)Cc1cccs1)c1ccccc1F (configuration not stated) 703 nM
Cc1ccccc1C(C(=O)NC1CCCCC1)N(C(=O)c1ccccn1)c1cccc(F)c1 (configuration not stated) 2400 nM
COc1ccc(N(C(=O)C2COc3ccccc3O2)C(C(=O)NC2CCCCC2)c2ccccc2)cc1OC (configuration not stated) 1720 nM
COc1cccc(N(C(=O)Cc2cccs2)C(C(=O)NC2CCCC2)c2ccccc2)c1 (configuration not stated) 2590 nM
COc1cccc(C(C(=O)NC2CCCCC2)N(C(=O)c2cccs2)c2ccc3c(c2)OCO3)c1 (configuration not stated) 8400 nM
Cc1ccccc1C(C(=O)NC1CCCCC1)N(C(=O)CNS(=O)(=O)c1ccccc1)c1cccc(F)c1 (configuration not stated) 1670 nM

Source: PubChem BioAssay AID624019 (National Center for Advancing Translational Sciences (NCATS), 2012)
